75 compounds from PubChem BioAssay AID488969 (Vanderbilt High Throughput Screening Facility, 2010) can be followed below.

In all, about 110,000 compounds were measured (“z-score”: median about -0.1, highest 2% from about 2 on). What follows is part of a selection rich in the highest values, with near analogues and random picks from the rest. Calls of active or inactive are those of the source.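 Rule for the calls: active = z-score in the third read window above 3 or below -3; inactive = the rest.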

Chain of Metabotropic glutamate receptor 8 (Rattus norvegicus) (P70579 whole entry, looked up): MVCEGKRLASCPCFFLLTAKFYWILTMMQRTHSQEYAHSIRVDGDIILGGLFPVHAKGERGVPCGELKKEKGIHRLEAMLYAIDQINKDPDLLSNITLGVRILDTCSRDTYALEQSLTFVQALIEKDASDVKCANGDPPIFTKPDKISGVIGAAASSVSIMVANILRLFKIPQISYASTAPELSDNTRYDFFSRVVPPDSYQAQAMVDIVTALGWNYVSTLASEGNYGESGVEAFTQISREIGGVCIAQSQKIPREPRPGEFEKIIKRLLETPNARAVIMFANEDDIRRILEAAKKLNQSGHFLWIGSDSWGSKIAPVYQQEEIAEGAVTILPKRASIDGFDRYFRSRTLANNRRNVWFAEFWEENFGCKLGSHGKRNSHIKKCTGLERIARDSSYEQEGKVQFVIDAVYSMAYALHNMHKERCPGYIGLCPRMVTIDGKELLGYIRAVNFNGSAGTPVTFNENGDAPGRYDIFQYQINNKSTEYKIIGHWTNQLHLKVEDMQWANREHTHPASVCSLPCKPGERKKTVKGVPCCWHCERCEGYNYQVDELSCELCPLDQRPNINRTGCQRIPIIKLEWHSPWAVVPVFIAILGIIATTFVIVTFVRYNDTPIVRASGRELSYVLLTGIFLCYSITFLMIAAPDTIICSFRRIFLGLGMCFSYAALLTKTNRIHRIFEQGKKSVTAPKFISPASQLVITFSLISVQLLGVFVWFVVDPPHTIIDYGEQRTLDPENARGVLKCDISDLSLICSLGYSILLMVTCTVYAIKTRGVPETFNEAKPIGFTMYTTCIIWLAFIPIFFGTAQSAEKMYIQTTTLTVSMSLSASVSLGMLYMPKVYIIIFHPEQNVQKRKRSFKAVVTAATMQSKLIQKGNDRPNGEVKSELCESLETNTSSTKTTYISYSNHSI

The test has as its target Metabotropic glutamate receptor 8 (Rattus norvegicus) (UniProt P70579). The test is described as follows: rat mGluR8 modulators via GIRK flux, primary screen, cell-based, thallium flux, HTS (AID 488969). The following applies: HEK293 rat mGluR8, GIRK (G protein-gated inwardly rectifying potassium channel) thallium flux, FluoZin2; at 10 µM; stronger effect = higher value; submaximal glutamate (EC20) added with thallium.
`O=C(CSC1=Nc2ccccc2C2=NC(c3ccccc3)C(=O)N12)NCC1CCCO1` (stereo not given) showed a z-score of 2.65.

`COc1ccc(Cn2c(O)c(C=Nc3ccc(OC)cc3)c3ccccc3c2=O)cc1` registered a z-score of -0.178.

The compound `CCOc1cc(/C=N/O)cc(Br)c1OCC` displayed a z-score of -0.564.

As to `Fc1ccccc1NC(=S)NCCc1ccccc1`, the z-score is 0.134.

For `CCCC(=O)OCCNc1cc(SCCC(=O)OC)c2nonc2c1[N+](=O)[O-]`, the z-score was -0.658.

On to `O=c1c(CN2CCN(Cc3ccccc3)CC2)coc2ccc(Cl)cc12`, for which the z-score is -0.714.

For `Cc1cc(C)c2oc(C(=O)Nc3nnc(C(C)C)s3)cc(=O)c2c1`, the z-score amounted to -0.0364.

`COCCCNC(=O)c1cc2c(=O)n(C)c3ccccc3c2n1C` returned a z-score of -0.127.

For `CC(=O)c1c(C)[nH]c(C(=O)OCC(=O)Nc2cccc(S(=O)(=O)N3CCCC3)c2)c1C`, the z-score was 0.16.

`O=C(c1ccccc1)N1CCN(Cc2ccccc2)CC1` yielded a z-score of -0.853.

The compound `CCCN1CCN(C(=S)Nc2ccccc2C(F)(F)F)CC1` displayed a z-score of 2.17.

The compound `CC1CC(C)CN(CCCNC(=O)c2ccc3c(c2)NC(=O)C(N2CCCCC2)S3)C1` (stereo not given) gave a z-score of 2.18.

`C/C(N)=C(/C#N)C(=O)CSc1nnc(Nc2ccccc2C)s1`: the z-score turned out to be -0.126.

In turn, `Cc1cccc2cc(CN(Cc3cccs3)C(=S)NCC3CCCO3)c(=O)[nH]c12` (stereo not given) showed a z-score of -0.229.

For the compound `COc1ccc(C2CC(c3ccc(Cl)cc3Cl)Nc3nc(N)nn32)cc1` (stereo not given), the z-score is 1.46.

As to `COc1cccc(OCC(=O)N(Cc2nc(-c3ccc(Cl)cc3)no2)C(C)C)c1`, the z-score was 0.0492.

For `O=C1CN(c2ccccc2Cl)C(=O)CN1c1ccccc1Cl`, the z-score was 0.348.

As for `COCCn1c(SCc2nc(N)nc(Nc3ccccc3C)n2)nc2ccccc2c1=O`, the z-score is -0.279.

Compound `CN1C2=C(C#N)C(c3ccccc3)(C(F)(F)F)NC(=O)N2c2ccccc21` (stereo not given) registered a z-score of -0.282.

For the compound `O=S(=O)(Nc1ccc2nc(C(F)(F)F)[nH]c2c1)c1ccccc1`, the z-score is 4.74 (active).

As for `Cc1cc(OCCN2CCCCC2)nc2ccccc12`, the z-score turned out to be 0.234.

In turn, `O=C(CN1CCCC1)NC12CC3CC(CC(C3)C1)C2` displayed a z-score of -0.0651.

In turn, `O=C(Cn1c(=O)oc2ccccc21)Nc1nnc(N2CCCCCC2)s1` showed a z-score of -0.181.

For the compound `CCn1ncc(/C=C/C(=O)Nc2c(C)nn(CC)c2C)c1C`, the z-score was -0.306.

`O=C(NC(=S)NNC(=O)c1ccc(Cl)cc1Cl)c1cccnc1` gave a z-score of -0.129.

With `CN1CCN(c2ccccc2NC(=O)COc2ccccc2)CC1`, the z-score was -0.109.

`CC(=O)/C(=N/Nc1ccccc1)Sc1nnc(C(O)c2ccccc2)n1-c1ccccc1` (stereo not given) had a z-score of -0.33.

Regarding `CC(=O)Nc1c(C)ccc2nsnc12`, the z-score is 0.0413.

As for `O=C(Nc1nc(-c2ccccc2)c(-c2ccccc2)o1)c1ccc(F)cc1`, the z-score was 13.5 (active).

`Cc1c(NC(=O)CSc2ccccc2C(=O)Nc2cccnc2)c(=O)n(-c2ccccc2)n1C` registered a z-score of 2.06.

In turn, `O=C1CC(c2ccc(S(=O)(=O)Nc3cc(C(F)(F)F)cc(C(F)(F)F)c3)cc2)CN1` (stereo not given) had a z-score of 0.112.

Consider `CCOC(=O)CSc1nnc(Cc2ccccc2)n1-c1cccc(Cl)c1`, for which the z-score was -0.436.

In the case of `CC(C)(C)c1ccc(-c2cc(N)n[nH]2)cc1`, the z-score is 0.498.

With `Cc1c(NC(=O)N(C)C)c(=O)n(-c2ccccc2)n1C`, the z-score is -0.0915.

Regarding `COc1ccc(COC(=O)NNC(=O)c2ccccc2Cl)cc1`, the z-score came out at 0.289.

In the case of `COc1ccc(-c2nc(C#N)c(NCCCN(C)C)o2)cc1OC`, the z-score is 11.2 (active).

`CCN(CC)CCCn1c(C)cc2c(c1=O)C(c1cccc(Cl)c1)C(C#N)=C(N)O2` (stereo not given): the z-score came out at 2.38.

Consider `CCn1c(COc2ccc(C)cc2)nnc1SCc1nc2ccccc2[nH]1`, for which the z-score was -0.0293.

Compound `COc1cc(OC)nc(NC(=O)CSc2nnc(-c3ccccc3)n2C2CCCCC2)n1` returned a z-score of -0.277.

In turn, `Cc1ccc(-c2ccc(CCC(=O)O)n2C(C)C)cc1` had a z-score of -0.00219.

For `Nc1nc2n(n1)C(c1cccs1)CC(c1ccc(F)cc1)N2` (stereo not given), the z-score is 6.13 (active).

On to `Cc1cccc(OCCn2c(=S)[nH]c3ccccc32)c1`, for which the z-score came out at 2.83.

`O=[N+]([O-])c1cccc(/C=C/c2nc(C=Nc3ccc4ccccc4c3)c(O)o2)c1`: the z-score stood at -0.0456.

Turning to `OC(CNCc1ccco1)Cn1c2ccc(Br)cc2c2cc(Br)ccc21` (stereo not given), the z-score was 0.138.

`Nc1ccc(SC(F)(F)F)cc1C(=O)c1ccccc1` yielded a z-score of -0.00154.

Consider `CSc1nc(Cc2ccc(Cl)cc2)nc2ccccc12`, for which the z-score is 0.221.

Compound `O=C(/C=C/c1ccccc1)NC(NC(=S)Nc1ccc(Cl)cc1Cl)C(Cl)(Cl)Cl` (stereo not given) displayed a z-score of 0.717.

In turn, `Cc1cc([N+](=O)[O-])cc(C)c1OCC(=O)N/N=C/c1ccc(OC(=O)c2ccccc2Br)cc1` yielded a z-score of 2.41.

As to `CC1CCN(S(=O)(=O)c2cc(C(=O)N3CCN(c4ncccn4)CC3)ccc2Br)CC1`, the z-score was -0.827.

Compound `CC(C)(C)C(=O)Nc1ccc(-c2cn3ccsc3n2)cc1` displayed a z-score of -1.44.

`Cn1c(CCN2CCN(c3ccc(F)cc3)CC2)nc2cc(NC(=O)c3ccco3)ccc21` yielded a z-score of -2.09.

The compound `CC1SC(c2ccc(Cl)cc2Cl)NC1=O` (stereo not given) showed a z-score of -0.0303.

As to `Nc1nc2c(F)cccc2s1`, the z-score came to -0.0918.

For the compound `Cc1ccc(-n2[nH]c(C)c(/C=N/n3c(C)nc4ccccc4c3=O)c2=O)cc1`, the z-score was found to be 0.177.

With `CCCCN(CCCC)S(=O)(=O)c1ccc(NC(=O)c2ccc([N+](=O)[O-])cc2Cl)cc1`, the z-score is 3.01 (active).

As for `C=C(Br)Cn1c(CC(C)C)nc2ccccc21`, the z-score is -0.262.

For `Cc1cccc(OCC(=O)Nc2nc3ccc([N+](=O)[O-])cc3s2)c1C`, the z-score was -0.12.

In turn, `O=C(CSc1nnnn1-c1cccc(F)c1)Nc1nc2ccccc2s1` returned a z-score of -0.0501.

In turn, `O=C(Cc1ccccc1F)Nc1ccc(Cl)nc1` gave a z-score of 0.217.

Turning to `Cc1ccc(OCC(O)Cn2c(=N)n(Cc3ccccc3)c3ccccc32)cc1` (stereo not given), the z-score is 4.01 (active).

`CCOc1ccc(N2C(=O)c3ccccc3C2=O)cc1` had a z-score of -1.29.

`CCN(CC)S(=O)(=O)c1ccc(N2CCOCC2)c(NC(=O)C(=O)c2c(-c3ccccc3)cc3ccccn23)c1` showed a z-score of -0.54.

For the compound `Cc1ccc(C)c(NC(=S)c2ccccn2)c1`, the z-score is -0.333.

On to `CCCSc1nc2sc3c(c2c(=O)[nH]1)CCN(Cc1ccccc1)C3`, for which the z-score was 3.04 (active).

`CCCNC(=O)CS(=O)(=O)Cc1nc(-c2cccc(OC)c2)oc1C` gave a z-score of 0.16.

As for `O=C(Nn1cnnc1)c1ccccc1CCc1ccccc1`, the z-score was 0.0675.

Take `COC(=O)c1ccc2c(=O)n(C3CCCCC3)c(SCC#N)nc2c1`: the z-score is 3.63 (active).

`Cc1ccc2c(c1)C(c1ccccc1)N(C(=O)C(C)C)CC(=O)N2` (stereo not given) displayed a z-score of -0.0998.

`Cc1cccc(NC(=O)c2cc(Cl)sc2Cl)c1C`: the z-score is 0.0762.

Consider `COc1cccc(NC(=O)N(Cc2cc3cc(C)cc(C)c3[nH]c2=O)CC2COCCO2)c1` (stereo not given), for which the z-score stood at -0.438.

On to `CCC(=O)Nc1nnc(SCc2ccc(F)cc2)s1`, for which the z-score came to -0.00764.

The compound `CCCC(=O)NC(=S)NNC(=O)c1ccc([N+](=O)[O-])cc1` had a z-score of -0.394.

On to `C/C(=N/NC(=O)c1sc(NS(=O)(=O)c2ccccc2)nc1C)c1ccccc1`, for which the z-score was 0.345.

With `O=C(Nc1ccc(Cl)cn1)c1cccc(F)c1`, the z-score is 0.192.

In the case of `CNC(=O)C1=C(C)Nc2nc3ccccc3n2C1c1cccc(OC)c1` (stereo not given), the z-score is -0.775.
